HUVEC tox IL1B: HUVEC cytotoxicity counter-screen, IL-1B stimulated; HUVEC cell count loss, Hoechst imaging; cell count reduction, % at 2 µM; actives 0.41% (n = 94,000);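 active = cell count reduction more than 3 SD above the screen-wide mean, cut at about 70% in these data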
NFkB transloc inh: blocks IL-1B driven NFkB nuclear translocation in HUVEC cells; actives 0.43% (n = 94,000); inhibition, % at 2 µM; AID 796; HUVEC IL-1B NFkB p65 nuclear translocation imaging;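 active = inhibition above about 30% together with a positive call from visual inspection of the well image, limit read from the data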;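 also: nuclear over cytoplasmic p65 intensity ratio measured by imaging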
Plk1 PBD FP: inhibitors of human Plk1 polo box domain binding; Plk1 PBD phosphopeptide binding, fluorescence polarization; P53350; actives 0.13% (n = 97,000); inhibition, %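 (tested at about 20 µM)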; in the data active = inhibition above about 34%, passing the limit was not always enough
Target sequence (P53350 whole entry, looked up, the tested form may be a part): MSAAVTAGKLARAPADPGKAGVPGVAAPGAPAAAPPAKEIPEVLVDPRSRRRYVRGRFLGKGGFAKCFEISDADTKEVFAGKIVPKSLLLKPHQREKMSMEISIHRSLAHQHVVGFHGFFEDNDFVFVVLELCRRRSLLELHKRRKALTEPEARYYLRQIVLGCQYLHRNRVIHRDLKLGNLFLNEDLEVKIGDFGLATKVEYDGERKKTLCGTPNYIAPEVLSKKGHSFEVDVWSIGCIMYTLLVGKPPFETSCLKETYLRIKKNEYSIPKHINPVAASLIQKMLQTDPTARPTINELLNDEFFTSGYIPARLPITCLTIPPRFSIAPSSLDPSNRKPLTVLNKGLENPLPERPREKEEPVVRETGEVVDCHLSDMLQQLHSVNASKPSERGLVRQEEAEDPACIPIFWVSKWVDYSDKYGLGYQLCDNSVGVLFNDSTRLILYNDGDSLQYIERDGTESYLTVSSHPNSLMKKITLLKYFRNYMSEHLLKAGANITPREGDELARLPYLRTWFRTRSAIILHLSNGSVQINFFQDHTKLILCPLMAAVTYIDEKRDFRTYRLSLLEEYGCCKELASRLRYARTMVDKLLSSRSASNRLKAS
Pyk2 oligo antag: blocks oligomerization of human Pyk2 in cells | Q293 cells, Pyk2 FERM NanoBiT luminescence; hits give low values | AID 1347419 | z-score (the deposit names both 25 µM and 10 µM) | actives 0.83% (n = 99,000);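 active = Z-score of -3 or lower, scaled per plate to the spread of control and sample wells; inactive = z-score above -3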;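 also: negative z-score means lost luminescence so less FERM oligomerization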
PLK1 kinase inh: PLK1 (human) kinase inhibition. P53350. recombinant PLK1 kinase, TR-FRET peptide phosphorylation. inhibition, % at 10 µM. actives 0.53% (n = 97,000);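 active = inhibition of 50% or more in the single-concentration screen; inactive = inhibition below 50%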
IL1B NFkB pot: enhances IL-1B driven NFkB nuclear translocation | actives 0.3% (n = 94,000) | HUVEC IL-1B NFkB p65 nuclear translocation imaging | activation, % at 2 µM;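 active = activation above 40%, about the mean plus 3 SD, also judged a hit on visual image review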;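 also: percent activation is computed from the nuclear over cytoplasmic p65 intensity ratio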
Numbers stand for hits; . = inactive; / = no result given; ! = not confirmed by another sample. Only some compounds are listed: those with a hit (about 2.2% of all), similar ones and a draw of the others.

SMILES	HUVEC tox IL1B	NFkB transloc inh	Plk1 PBD FP	Pyk2 oligo antag	PLK1 kinase inh	IL1B NFkB pot
CN1CC(c2ccccc2Cl)C2(COc3ccccc3C2=O)C12C(=O)Nc1ccccc12 (configuration not stated)	.	.	.	.	.	.
Cc1c(C(=O)O)nn(-c2ccccc2)c(=O)c1C#N	/	/	.	/	62.8	/
CCc1cc2c(=O)[nH]cnc2s1	.	.	.	.	.	.
CCCCCOc1ccc(CSc2ncn[nH]2)cc1	.	.	.	.	.	.
CCCCCCCCC(=O)NC(NC(=S)N1CCOCC1)C(Cl)(Cl)Cl (configuration not stated)	.	.	.	.	.	41.0
O=C(Cn1nc(-c2ccccc2)ccc1=O)NCC1COCCO1 (configuration not stated)	89	98	.	.	.	.
Cc1cccc(NC(=O)CSc2ncnc3nc[nH]c23)c1	.	.	.	.	55.4	.
CCCOc1nc(N)c(C#N)c(-c2ccccc2F)c1C#N	.	.	.	-3.1	.	.
CCN(CC)CCNC(=O)Cn1nc(Cc2cccnc2)c2ccccc2c1=O	/	/	.	/	61.9	/
Cc1cc(C)c2c(N)c(S(=O)c3ccc(C(C)(C)C)cc3)sc2n1 (configuration not stated)	.	.	.	.	.	.
COc1ccc2nc(-n3c(O)c(C4=c5ccccc5=NC4=O)[nH]c3=S)sc2c1	/	/	/	-3.17	/	/
CCOC(=O)c1c(NC(=O)C2CCCO2)sc(C(=O)OC(C)(C)C)c1C (configuration not stated)	.	99	.	.	.	.
COc1ccc(S(=O)(=O)N2CCCC(C(=O)O)C2)cc1 (configuration not stated)	.	34	.	.	.	.
CCOc1cc(S(=O)(=O)N2CCCCCC2)ccc1F	.	.	.	.	.	.
CCOc1ccc(C2C(C(=O)c3ccco3)=C(O)C(=O)N2CCN(C)C)cc1 (configuration not stated)	.	.	.	/	.	.
Cn1cc([N+](=O)[O-])c(C(=O)Nc2nc(-c3ccc(Cl)cc3)cs2)n1	.	77	.	.	.	.
Cc1ccc(C)c(Cn2c(C(=O)OC(C)C)cc3c2ccn3C)c1	.	.	.	.	.	.
CCN1CCN(CC(=O)Nc2ccc(C)cc2C)C(=O)C1=O	.	.	.	/	.	.
O=C(c1ccccc1)N1CCCCC(S(=O)(=O)c2ccc3ccccc3c2)C1=O (configuration not stated)	.	.	.	.	.	.
COc1ccccc1OCc1nc(Cc2ccc(Cl)cc2)no1	.	.	.	.	.	41.6
COc1cc(C2c3c(n[nH]c3C)C(=O)N2c2ccc(Br)cc2)ccc1O (configuration not stated)	.	.	.	.	.	.
CCC(=O)N1CCN(c2nc3ccccc3s2)CC1	.	36.8	.	.	.	.
C1=Nc2c(NCc3ccccc3)ncnc2Oc2ccccc21	90.7	97.9	.	.	.	.
Cc1nnc(SCC(N)=O)n1CCc1ccccc1	.	.	.	.	.	.
CCSC1=C(C#N)C(c2ccc3c(c2)OCO3)C2=C(CCCC2=O)N1 (configuration not stated)	.	.	.	.	.	66.3
SMILES	HUVEC tox IL1B	NFkB transloc inh	Plk1 PBD FP	Pyk2 oligo antag	PLK1 kinase inh	IL1B NFkB pot
Cc1cccc2cc(C#N)c(SCCN3CCCCC3)nc12	84.2	96.9	.	/	.	.
COC(=O)C(Cc1c[nH]c2ccccc12)NC(=O)c1cc(-c2ccc(OC)c(OC)c2)oc1C (configuration not stated)	/	/	/	.	/	/
COc1cccc(C2c3c(-c4cc(Cl)c(C)cc4O)n[nH]c3C(=O)N2Cc2cccnc2)c1 (configuration not stated)	.	.	.	-3.7	.	.
C=CCn1c(SCc2c(Cl)cccc2Cl)nnc1-c1cccnc1	.	.	.	.	.	.
Cc1ccc(-n2c(C)nnc2SCC(=O)Nc2ccccc2)cc1	.	.	.	.	.	.
Nc1nc(N2CCOCC2)cc(=O)[nH]1	.	.	.	.	.	.
COc1ccc(N(Cc2cc3cc(OC)ccc3[nH]c2=O)C(=O)c2cccnc2)cc1	.	.	.	.	.	.
CC(C)CNc1nc2c(c(=O)n(C)c(=O)n2C)n1Cc1cccc(Br)c1	.	.	.	.	.	.
COc1ccc(NC(=O)C2CCCCN2N)cc1OC (configuration not stated)	.	.	.	.	.	41
C=CCOc1cccc(C2C(C(=O)c3ccco3)=C(O)C(=O)N2CCN(CC)CC)c1 (configuration not stated)	.	.	.	.	52	.
CC(=O)N1CCc2ccc(C(=O)CN3CCN(c4cccc(C)c4C)CC3)cc21	.	.	.	/	.	.
N#Cc1ccc(CNc2cnccn2)cc1	94	.	.	.	.	.
COc1ccccc1C(=O)Nc1nnc(-c2ccc3c(c2)CCCC3)o1	.	53	.	/	.	.
Cc1nn(C(C)C(=O)NNC(=S)Nc2ccc(Cl)cc2)c(C)c1[N+](=O)[O-] (configuration not stated)	.	.	.	.	.	.
CCOc1cc(-c2cc(-c3ccc(N)cc3)nc(N)c2C#N)ccc1O	.	.	.	-3.76	.	.
CCCNC(=S)Nc1ccc(Br)cc1	91.9	.	.	.	.	.
Cc1c(S(=O)(=O)N2CCN(c3cccc(C(F)(F)F)c3)CC2)c(=O)n(C)c(=O)n1C	.	.	.	/	.	.
CC(C)(C)CC(C)(C)NC(=O)CSCC(=O)Nc1ccc2ccccc2c1	.	.	.	.	.	.
COC(=O)C1=C(C)NC2=C(C(=O)CC(C)(C)C2)C1c1cn(Cc2ccc(Br)cc2)nc1-c1ccccc1 (configuration not stated)	.	.	.	-3.3	.	.
O=C(NC1CCCCC1)N1CCCC1	.	.	.	.	.	.
CCOC(=O)C[n+]1c(C)sc2ccc(OC)cc21	.	43	.	.	.	.
CCCOC1OC(=O)c2c1ccc(OC)c2OC (configuration not stated)	/	/	/	.	/	/
CCOc1ccc(C(=O)NCC2CCCO2)cc1 (configuration not stated)	.	.	.	.	.	56
COc1ccc2c(Cl)c(C(=O)NCCCn3ccnc3)sc2c1Cl	.	.	.	.	.	.
COc1ccc2nc(C)cc(SCC(=O)O)c2c1	.	40!	.	.	.	.
SMILES	HUVEC tox IL1B	NFkB transloc inh	Plk1 PBD FP	Pyk2 oligo antag	PLK1 kinase inh	IL1B NFkB pot
Cc1ccc(-c2cc(C(F)F)n3ncc(C(=O)Nc4ccc(S(=O)(=O)Nc5ccccc5C)cc4)c3n2)cc1	.	.	.	.	.	.
CCC1CCCCN1C(=O)CSc1nnc(-c2ccc(Cl)s2)o1 (configuration not stated)	87.2	.	.	.	.	.
CC(=O)N/N=C/c1ccc(OCCOc2ccc(Br)cc2)cc1	/	/	/	.	/	/
O=C(CNS(=O)(=O)c1ccc(Br)cc1)N1CCOCC1	.	.	.	.	.	.
O=C(COC(=O)c1ccccn1)Nc1ccc(S(=O)(=O)N2CCOCC2)cc1	.	.	.	.	.	.
Cc1ccc(-n2c(O)c(C=NC3CCS(=O)(=O)C3)c3ccccc3c2=O)cc1C (configuration not stated)	.	.	.	.	.	43
